Results reported in PubChem BioAssay AID1508601 (ICCB-Longwood Screening Facility, Harvard Medical School, 2020).
Several values for one entry are separate records, joined by “and”; a condition that tells them apart may be missing. Identical values can stand only once. The campaign covered roughly 5,700 compounds. About 85 (1%) were called active. Cut-off read from the data, not from the text of the source: active = p53-positive nuclei above about 36% (passing the limit was not always enough); inactive = the rest. The sample as a whole holds a higher share of actives than the screen did.

How the values were obtained:
[1] = nuclear p53 accumulation, HPV+ cells – imaging, p53-positive nuclei imaging, 24 h, 48 h (AID 1508601); settings: 24/48 h
[2] = target: Cellular tumor antigen p53 (Homo sapiens) (UniProt P04637); assay: as above; settings: 24/48 h, stronger effect = higher value
[3] = measured here: cell number at 24 h, Library stock concentration: 3.33 mM
[4] = measured here: cell number at 48 h, Library stock concentration: 3.33 mM
[5] = Library stock concentration: 3.33 mM
[6] = measured here: p53 positive nuclei at 24 h, Library stock concentration: 3.33 mM
[7] = measured here: cell number at 24 h, Library stock concentration: 80 uM
[8] = measured here: cell number at 24 h, Library stock concentration: 400 uM
[9] = measured here: cell number at 24 h, Library stock concentration: 2 mM
[10] = measured here: cell number at 24 h, Library stock concentration: 10 mM
[11] = measured here: cell number at 48 h, Library stock concentration: 80 uM
[12] = measured here: cell number at 48 h, Library stock concentration: 400 uM
[13] = measured here: cell number at 48 h, Library stock concentration: 2 mM
[14] = measured here: cell number at 48 h, Library stock concentration: 10 mM
[15] = Library stock concentration: 80 uM
[16] = Library stock concentration: 400 uM
[17] = Library stock concentration: 2 mM
[18] = Library stock concentration: 10 mM
[19] = measured here: p53 positive nuclei at 24 h, Library stock concentration: 80 uM
[20] = measured here: p53 positive nuclei at 24 h, Library stock concentration: 400 uM
[21] = measured here: p53 positive nuclei at 24 h, Library stock concentration: 2 mM
[22] = measured here: p53 positive nuclei at 24 h, Library stock concentration: 10 mM
[23] = measured here: cell number at 24 h, concentration not given here
[24] = measured here: cell number at 48 h, concentration not given here
[25] = measured here: p53 positive nuclei at 24 h, concentration not given here
[26] = measured here: cell number at 24 h, Library stock concentration: 46 uM
[27] = measured here: cell number at 24 h, Library stock concentration: 278 uM
[28] = measured here: cell number at 24 h, Library stock concentration: 1.67 mM
[29] = measured here: cell number at 48 h, Library stock concentration: 46 uM
[30] = measured here: cell number at 48 h, Library stock concentration: 278 uM
[31] = measured here: cell number at 48 h, Library stock concentration: 1.67 mM
[32] = Library stock concentration: 46 uM
[33] = Library stock concentration: 278 uM
[34] = Library stock concentration: 1.67 mM
[35] = measured here: p53 positive nuclei at 24 h, Library stock concentration: 46 uM
[36] = measured here: p53 positive nuclei at 24 h, Library stock concentration: 278 uM
[37] = measured here: p53 positive nuclei at 24 h, Library stock concentration: 1.67 mM

Sequence of Cellular tumor antigen p53 (Homo sapiens) (P04637 whole entry, looked up): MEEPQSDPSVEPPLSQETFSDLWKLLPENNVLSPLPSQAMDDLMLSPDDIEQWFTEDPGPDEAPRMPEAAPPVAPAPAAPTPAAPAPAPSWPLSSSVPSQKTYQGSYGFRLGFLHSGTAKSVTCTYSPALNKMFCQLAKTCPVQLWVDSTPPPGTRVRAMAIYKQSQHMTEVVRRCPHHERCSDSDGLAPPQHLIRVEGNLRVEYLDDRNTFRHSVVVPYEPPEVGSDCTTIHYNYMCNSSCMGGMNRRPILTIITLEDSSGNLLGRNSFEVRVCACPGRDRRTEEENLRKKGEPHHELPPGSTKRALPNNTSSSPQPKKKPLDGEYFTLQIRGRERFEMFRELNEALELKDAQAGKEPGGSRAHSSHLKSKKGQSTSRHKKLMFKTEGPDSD

In the case of `COCC(NC(=O)c1cnc(C)s1)C(=O)NC(COC)C(=O)NC(Cc1ccccc1)C(=O)C1(C)CO1` (stereo not drawn), the nuclei count, normalised [1, 3] is reported as 50.4%, the nuclei count, normalised [1, 4] is reported as 40.7% and the p53-positive nuclei, normalised [2, 5] is reported as 96.5% (active). The p53-positive nuclei, normalised [2, 6] was 116%.
With `CC(C)C(N)C(=O)NC(Cc1ccccc1)C(=O)O` (stereo not drawn) the nuclei count, normalised [1, 7] was 118%, the nuclei count, normalised [1, 8] was 113% and the nuclei count, normalised [1, 9] was 112%. It also gave a nuclei count, normalised [1, 10] of 113%, a nuclei count, normalised [1, 11] of 107% and a nuclei count, normalised [1, 12] of 100%. For the same compound, the nuclei count, normalised [1, 13] was 103%, the nuclei count, normalised [1, 14] was 102% and the p53-positive nuclei, normalised [2, 15] was -0.188% (inactive). For the same compound, the p53-positive nuclei, normalised [2, 16] was 0.0868% (inactive), the p53-positive nuclei, normalised [2, 17] was -0.0686% (inactive) and the p53-positive nuclei, normalised [2, 18] was -0.0304% (inactive). The p53-positive nuclei, normalised [2, 19] was -0.0726%, the p53-positive nuclei, normalised [2, 20] was -0.0759% and the p53-positive nuclei, normalised [2, 21] was 0.0367%. The p53-positive nuclei, normalised [2, 22] was -0.118%.
With `C[C@H]1O[C@@H](O[C@H]2[C@@H](O)C[C@H](O[C@H]3[C@@H](O)C[C@H](O[C@H]4CC[C@]5(C)C6CC[C@]7(C)[C@@H](C8=CC(=O)OC8)CC[C@]7(O)C6CC[C@@H]5C4)O[C@@H]3C)O[C@@H]2C)C[C@H](O)[C@@H]1O` (stereo partly drawn) the nuclei count, normalised [1, 23] was 49%, the nuclei count, normalised [1, 24] was 31% and the p53-positive nuclei, normalised ([2]; concentration not given here) was 16.9% (inactive). The p53-positive nuclei, normalised [2, 25] was 3.09%.
In the case of `CC(C)OC(=O)CCC/C=C\C[C@@H]1[C@@H](/C=C/[C@@H](O)CCc2ccccc2)[C@H](O)C[C@@H]1O`, the nuclei count, normalised [1, 23] is reported as 106%, the nuclei count, normalised [1, 24] is reported as 105% and the p53-positive nuclei, normalised ([2]; concentration not given here) is reported as 0.0477% (inactive). The p53-positive nuclei, normalised [2, 25] was -0.0131%.
In the case of `CCN(CC)C(=O)[C@]1(c2ccccc2)CC1CN` (stereo partly drawn), the nuclei count, normalised [1, 3] is reported as 107%, the nuclei count, normalised [1, 4] is reported as 99.9% and the p53-positive nuclei, normalised [2, 5] is reported as -0.0572% (inactive). It also gave a p53-positive nuclei, normalised [2, 6] of -0.236%.
With `COc1cccc(CN2CCN(c3ccc4cccc(OC)c4n3)CC2)c1` the nuclei count, normalised [1, 23] was 109%, the nuclei count, normalised [1, 24] was 114% and the p53-positive nuclei, normalised ([2]; concentration not given here) was 0.13% (inactive). It also gave a p53-positive nuclei, normalised [2, 25] of 0.279%.
In the case of `O=C(O)CCC/C=C\C[C@@H]1[C@@H](/C=C/[C@H](O)CCc2ccccc2)[C@H](O)C[C@@H]1O`, the nuclei count, normalised [1, 23] is reported as 107%, the nuclei count, normalised [1, 24] is reported as 108% and the p53-positive nuclei, normalised ([2]; concentration not given here) is reported as -0.104% (inactive). The p53-positive nuclei, normalised [2, 25] was -0.0183%.
With `O=C(O)CCCC=CCC1C(O)CC(O)C1C=CC(O)COc1cccc(Cl)c1` (stereo not drawn) the nuclei count, normalised [1, 7] was 91.3%, the nuclei count, normalised [1, 8] was 83% and the nuclei count, normalised [1, 9] was 71%. It also gave a nuclei count, normalised [1, 10] of 62.6%, a nuclei count, normalised [1, 11] of 91.4% and a nuclei count, normalised [1, 12] of 86.3%. For the same compound, the nuclei count, normalised [1, 13] was 76.4%, the nuclei count, normalised [1, 14] was 62.3% and the p53-positive nuclei, normalised [2, 15] was -0.163% (inactive). The p53-positive nuclei, normalised [2, 16] was -0.108% (inactive), the p53-positive nuclei, normalised [2, 17] was 0.08% (inactive) and the p53-positive nuclei, normalised [2, 18] was 0.269% (inactive). It also gave a p53-positive nuclei, normalised [2, 19] of 0.18%, a p53-positive nuclei, normalised [2, 20] of 0.0351% and a p53-positive nuclei, normalised [2, 21] of 0.0627%. For the same compound, the p53-positive nuclei, normalised [2, 22] was -0.0194%.
In the case of `COC1=C2CC(C)CC(OC)C(O)C(C)C=C(C)C(OC(N)=O)C(OC)C=CC=C(C)C(=O)NC(=CC1=O)C2=O` (stereo not drawn), the nuclei count, normalised [1, 3] is reported as 40.1%, the nuclei count, normalised [1, 4] is reported as 28.1% and the p53-positive nuclei, normalised [2, 5] is reported as -0.0882% (inactive). It also gave a p53-positive nuclei, normalised [2, 6] of -0.356%.
In the case of `CCCCCN=C(N)N/N=C/c1c[nH]c2ccc(OC)cc12`, the nuclei count, normalised [1, 23] is reported as 107%, the nuclei count, normalised [1, 24] is reported as 112% and 109% and the p53-positive nuclei, normalised ([2]; concentration not given here) is reported as -0.135% (inactive) and -0.2% (inactive). For the same compound, the p53-positive nuclei, normalised [2, 25] was 0.0257% and -0.191%.
With `CC1C[C@H]2[C@@H]3CCC4=CC(=O)C=C[C@]4(C)[C@@H]3C(=O)C[C@]2(C)[C@]1(O)C(=O)CO` (stereo partly drawn) the nuclei count, normalised [1, 3] was 104%, the nuclei count, normalised [1, 4] was 88.5% and the p53-positive nuclei, normalised [2, 5] was 1.05% (inactive). It also gave a p53-positive nuclei, normalised [2, 6] of 1.05%.
With `CN(CCC(Oc1ccc(-c2ccccc2)cc1)c1ccc(F)cc1)CC(=O)O` (stereo not drawn) the nuclei count, normalised [1, 26] was 112%, the nuclei count, normalised [1, 27] was 111% and the nuclei count, normalised [1, 28] was 107%. The nuclei count, normalised [1, 10] was 115%, the nuclei count, normalised [1, 29] was 109% and the nuclei count, normalised [1, 30] was 113%. The nuclei count, normalised [1, 31] was 104%, the nuclei count, normalised [1, 14] was 110% and the p53-positive nuclei, normalised [2, 32] was -0.199% (inactive). The p53-positive nuclei, normalised [2, 33] was -0.17% (inactive), the p53-positive nuclei, normalised [2, 34] was 0.114% (inactive) and the p53-positive nuclei, normalised [2, 18] was -0.129% (inactive). It also gave a p53-positive nuclei, normalised [2, 35] of -0.152%, a p53-positive nuclei, normalised [2, 36] of -0.0916% and a p53-positive nuclei, normalised [2, 37] of -0.153%. The p53-positive nuclei, normalised [2, 22] was -0.0944%.
With `O=C1CC(c2ccc([N+](=O)[O-])cc2)=NN1c1ccccc1` the nuclei count, normalised [1, 26] was 114%, the nuclei count, normalised [1, 27] was 115% and the nuclei count, normalised [1, 28] was 116%. For the same compound, the nuclei count, normalised [1, 10] was 117%, the nuclei count, normalised [1, 29] was 107% and the nuclei count, normalised [1, 30] was 109%. The nuclei count, normalised [1, 31] was 110%, the nuclei count, normalised [1, 14] was 106% and the p53-positive nuclei, normalised [2, 32] was -0.127% (inactive). For the same compound, the p53-positive nuclei, normalised [2, 33] was 0.0933% (inactive), the p53-positive nuclei, normalised [2, 34] was -0.137% (inactive) and the p53-positive nuclei, normalised [2, 18] was -0.204% (inactive). For the same compound, the p53-positive nuclei, normalised [2, 35] was -0.0266%, the p53-positive nuclei, normalised [2, 36] was 0.0349% and the p53-positive nuclei, normalised [2, 37] was 0.0231%. For the same compound, the p53-positive nuclei, normalised [2, 22] was 0.0862%.
For `CC(O)[C@H]1C(=O)N2C(C(=O)OCOC(=O)C(C)(C)C)=C(SC3CN(C4=NCCS4)C3)C(C)[C@@H]12` (stereo partly drawn), the nuclei count, normalised [1, 3] was 106%, the nuclei count, normalised [1, 4] was 101% and the p53-positive nuclei, normalised [2, 5] was -0.0394% (inactive). For the same compound, the p53-positive nuclei, normalised [2, 6] was -0.252%.
In the case of `CC1(C)SC2C(NC(=O)C(NC(=O)N3CCNC3=O)c3ccccc3)C(=O)N2C1C(=O)O` (stereo not drawn), the nuclei count, normalised [1, 3] is reported as 118%, the nuclei count, normalised [1, 4] is reported as 111% and the p53-positive nuclei, normalised [2, 5] is reported as -0.143% (inactive). It also gave a p53-positive nuclei, normalised [2, 6] of -0.242%.
